Assay results: PubChem BioAssay (Tox21)
A number with no mark means an inactive call. Results filed as inconclusive are left out. Where a call stands in place of a potency, no number is given. Activity calls are given as the source filed them. Unless noted, calls come from the whole dose curve; as a rule, active = well fitted curve in the direction sought with a large enough effect in the repeat runs; inconclusive = weak or mixed curves; inactive = no such curve, though single readings can be large; an effect the other way counts as inactive or inconclusive.

Columns and labels:
[1] = biological target: Progesterone receptor (Homo sapiens) (UniProt P06401); assay: qHTS assay to identify small molecule agonists of the progesterone receptor (PR) signaling pathway (AID 1346784; calls by dose curve; note: nearly all actives have a fitted effect of over 30% in size)
Method in brief: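 PR-UAS-bla HEK 293T cells carrying a UAS-driven beta-lactamase reporter were seeded in medium with 2% charcoal-stripped FBS, preincubated 6 hr at 37C, then exposed to compounds in DMSO for 16 hr; agonism was read by LiveBLAzer B/G FRET fluorescence.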

[2] = biological target: Progesterone receptor (Homo sapiens) (UniProt P06401); assay: qHTS assay to identify small molecule antagonists of the progesterone receptor (PR) signaling pathway (AID 1346795; active = well fitted inhibition curve with a large enough effect in the signal ratio in the repeat runs, not every such curve was filed as active; the % refers to the signal ratio)
Method in brief: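 PR-UAS-bla HEK293T cells carrying a UAS-driven beta-lactamase reporter were plated in medium with 2% charcoal-stripped FBS and rested 6 hr at 37C. Compounds were added with 1 nM R5020 (final) for 16 hr, then FRET substrate loaded 2 hr at room temperature.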

[3] = qHTS assay to identify small molecule antagonists of the progesterone receptor (PR) signaling pathway - cell viability counter screen (AID 1346798); note: series mostly up to about 92 µM; nearly all actives have a fitted effect of over 50% in size
Method in brief: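 PR-UAS-bla HEK293T cells in medium with 2% charcoal-stripped FBS were treated with compounds plus R5020 for 16 hr at 37C. Cell viability was then read by CellTiter-Glo luminescence after 30 min at room temperature in the same wells.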

[4] = qHTS assay to identify small molecule agonists of the progesterone receptor (PR) signaling pathway - cell viability counter screen (AID 1346799; calls by dose curve; note: nearly all actives have a fitted effect of over 45% in size)
Method in brief: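 PR-UAS-bla HEK293T cells, 3,000 per well in medium with 2% charcoal-stripped FBS, were preincubated 6 hr at 37C, then exposed to compounds for 16 hr; viability was read as CellTiter-Glo luminescence after 30 min at room temperature.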

[5] = qHTS assay to identify small molecule agonists of the TGF-beta/Smad signaling pathway - cell viability counter screen (AID 1346829); note: top concentration of the series differs between compounds; nearly all actives have a fitted effect of over 45% in size
Method in brief: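 Luminescence from CellTiter-Glo, read after a 30 min room-temperature incubation, gives cell viability of SBE-bla HEK 293T cells treated 5 hr with compounds at 37 C.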

[6] = qHTS assay to identify small molecule agonists of the TGF-beta/Smad signaling pathway (AID 1346859; active = well fitted activation curve with a large enough effect in the signal ratio in the repeat runs, not every such curve was filed as active; the % refers to the signal ratio; note: series mostly up to about 77 µM)
Method in brief: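 HEK 293T cells stably carrying a beta-lactamase reporter driven by the Smad binding element were seeded overnight, exposed to DMSO-dissolved compounds for 5 hr at 37 C, 5% CO2, then loaded with FRET substrate for 2 hr at room temperature.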

[7] = biological target: Thyrotropin-releasing hormone receptor (Homo sapiens) (UniProt P34981); assay: qHTS assay to identify small molecule antagonists of the thyrotropin-releasing hormone receptor (TRHR) signaling pathway (AID 1346877; active = well fitted inhibition curve with a large enough effect in the repeat runs, not every such curve was filed as active; note: series mostly up to about 51 µM)
Method in brief: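 HEK293/TRHR cells, 18 h, 37 °C; Ca2+ dye 2 h; cpd 5 min RT; TRH 1 nM final; fluorescence read 3 min, 1 s intervals; 15 concs, triplicate.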

[8] = biological target: Thyrotropin-releasing hormone receptor (Homo sapiens) (UniProt P34981); assay: qHTS assay to identify small molecule agonists of the thyrotropin-releasing hormone receptor (TRHR) signaling pathway (AID 1346891; calls by dose curve; note: series mostly up to about 58 µM)
Method in brief: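 TRHR-expressing HEK293 cells were plated 18 h at 37 °C/5% CO2, loaded with calcium dye 2 h at 37 °C, then given compound in DMSO; fluorescence was read kinetically for 3 min at 1 s intervals.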

[9] = Human pregnane X receptor (PXR) small molecule agonists, qHTS cell viability counter screen (AID 1346977); note: nearly all actives have a fitted effect of over 50% in size; note: potency is the fitted concentration of half-maximal effect
Method in brief: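 PXR-Luc HepG2 cells in medium with 5% charcoal-stripped FBS were pre-incubated 5hr, then exposed to compounds for 24hr at 37C. Viability was read in the same wells by CellTiter-Fluor fluorescence, reagent added after 23hr with a 1hr incubation.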

[10] = Caspase-3/7 induction in CHO-K1 cells by small molecules, qHTS cell viability counter screen (AID 1346979); note: nearly all actives have a fitted effect of over 35% in size; note: potency is the fitted concentration of half-maximal effect
Method in brief: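 Wild-type CHO-K1 cells were seeded at 1,500 per well, rested 5hr at 37 C, then exposed to compounds in DMSO. After 16hr, CellTiter-Fluor reagent was added and fluorescence read 1hr later as the viability measure.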

[11] = Caspase-3/7 induction in CHO-K1 cells by small molecules, qHTS assay (AID 1346980); note: nearly all actives have a fitted effect of over 15% in size
Method in brief: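 Wild-type cells were seeded at 1,500 per well and settled 5 hr at 37 C, 5% CO2, then exposed to DMSO-dissolved compounds for 17 hr. Caspase-Glo 3/7 reagent was added, and luminescence was read after 30min at room temperature.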

[12] = biological target: Nuclear receptor subfamily 1 group I member 2 (Homo sapiens) (UniProt O75469); assay: Human pregnane X receptor (PXR) small molecule agonists, qHTS assay (AID 1346982); note: nearly all actives have a fitted effect of over 35% in size; note: potency is the fitted concentration of half-maximal effect
Method in brief: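 HepG2 PXR-Luc reporter line, 5% charcoal-stripped FBS; 5 hr pre-incubation, compound (DMSO) 24 hr at 37 C/5% CO2; ONE-Glo 30 min RT; luminescence read-out.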

[13] = biological target: Nuclear receptor subfamily 1 group I member 2 (Homo sapiens) (UniProt O75469); assay: CYP3A4 induction through human pregnane X receptor (PXR) by small molecules, qHTS assay (AID 1346984); note: nearly all actives have a fitted effect of over 40% in size; note: potency is the fitted concentration of half-maximal effect
Method in brief: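 HepG2-derived DPX-2 line carrying PXR plus a CYP3A4-promoter luciferase reporter; cells plated 5 hr, compound-exposed 24 hr at 37C. CYP3A4 activity probed with 3uM (final) Luciferin-IPA for 3hr, then luciferase read after One-Glo.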

[14] = biological target: Nuclear receptor subfamily 1 group I member 2 (Homo sapiens) (UniProt O75469); assay: Human pregnane X receptor (PXR) activation by small molecules, qHTS assay (AID 1346985); note: nearly all actives have a fitted effect of over 40% in size; note: potency is the fitted concentration of half-maximal effect
Method in brief: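 DPX-2 cells (HepG2 co-transfected with a PXR response element and a CYP3A4-promoter luciferase construct) were seeded at 2,000 per well, rested 5 hr at 37C, then exposed to DMSO-dissolved compounds for 24 hr. Activation was read as luciferase luminescence.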

[15] = biological target: Cytochrome P450 2D6 (Homo sapiens) (UniProt P10635); assay: Cytochrome P450 Family 2 Subfamily D Member 6 (CYP2D6) small molecule antagonists: luciferase reporter qHTS assay (AID 1671196); note: nearly all actives have a fitted effect of over 50% in size; note: potency is the fitted concentration of half-maximal effect
Method in brief: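 Luminogenic proluciferin substrate, CYP2D6 enzyme; 10 min RT preincubation with compound, NADPH regeneration system added, 1 h RT. Stop/detection reagent, 20 min RT, luminescence read (RLU). Signal proportional to CYP activity.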

[16] = biological target: Cytochrome P450 2C19 (Homo sapiens) (UniProt P33261); assay: Cytochrome P450 Family 2 Subfamily C Member 19 (CYP2C19) small molecule antagonists: luciferase reporter qHTS assay (AID 1671197); note: nearly all actives have a fitted effect of over 65% in size; note: potency is the fitted concentration of half-maximal effect
Method in brief: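 CYP2C19 P450-Glo, 1536-well qHTS. Cpd + enzyme/proluciferin substrate 10 min RT; + NADPH regen, 37C 1 h; stop with luciferin detection reagent, 20 min RT, luminescence (RLU). Pos ctrl ketoconazole.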

[17] = qHTS assay to identify small molecule antagonists of the TGF-beta/Smad signaling pathway - cell viability counter screen (AID 1346824); note: nearly all actives have a fitted effect of over 50% in size
Method in brief: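 SBE-bla HEK 293T cells were plated overnight at 37 C, then given compounds in DMSO plus TGF-beta1 (added as 0.25 ng/mL solution) for 5 hr. After the bla read, CellTiter-Glo was added to the same wells and luminescence read after 30 min at room temperature.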

[18] = Caspase-3/7 induction in HepG2 cells by small molecules, qHTS assay (AID 1346978); note: nearly all actives have a fitted effect of over 15% in size
Method in brief: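 Wild-type HepG2 cells (2,000/well) were settled 5 h at 37 C, 5% CO2, then exposed to compounds in DMSO for 17 h. Caspase-3/7 activity was read by luminescence 30 min after adding Caspase-Glo 3/7 reagent at room temperature.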

[19] = Caspase-3/7 induction in HepG2 cells by small molecules, qHTS cell viability counter screen (AID 1346981); note: series mostly up to about 92 µM; nearly all actives have a fitted effect of over 30% in size
Method in brief: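 Fluorescence read-out of live-cell protease activity (CellTiter-Fluor) after 1 hr with reagent. This was measured in the same wells as the caspase-3/7 luminescence, on HepG2 cells exposed to DMSO-dissolved compounds for 16 hr at 37 C.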

Chain of Cytochrome P450 2C19 (Homo sapiens) (P33261 whole entry, looked up): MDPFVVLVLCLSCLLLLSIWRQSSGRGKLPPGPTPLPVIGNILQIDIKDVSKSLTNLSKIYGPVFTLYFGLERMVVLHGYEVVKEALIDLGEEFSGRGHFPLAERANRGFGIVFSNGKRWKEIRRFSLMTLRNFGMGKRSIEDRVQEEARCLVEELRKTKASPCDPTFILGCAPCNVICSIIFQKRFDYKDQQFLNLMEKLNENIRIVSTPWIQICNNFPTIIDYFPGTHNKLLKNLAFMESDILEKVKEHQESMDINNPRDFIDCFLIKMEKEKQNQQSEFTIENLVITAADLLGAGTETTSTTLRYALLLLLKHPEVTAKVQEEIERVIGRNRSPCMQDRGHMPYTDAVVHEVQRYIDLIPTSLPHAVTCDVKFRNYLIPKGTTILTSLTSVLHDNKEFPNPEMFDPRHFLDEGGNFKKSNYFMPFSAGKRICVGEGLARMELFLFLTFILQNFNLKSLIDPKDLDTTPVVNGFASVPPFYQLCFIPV
Chain of Nuclear receptor subfamily 1 group I member 2 (Homo sapiens) (O75469 whole entry, looked up): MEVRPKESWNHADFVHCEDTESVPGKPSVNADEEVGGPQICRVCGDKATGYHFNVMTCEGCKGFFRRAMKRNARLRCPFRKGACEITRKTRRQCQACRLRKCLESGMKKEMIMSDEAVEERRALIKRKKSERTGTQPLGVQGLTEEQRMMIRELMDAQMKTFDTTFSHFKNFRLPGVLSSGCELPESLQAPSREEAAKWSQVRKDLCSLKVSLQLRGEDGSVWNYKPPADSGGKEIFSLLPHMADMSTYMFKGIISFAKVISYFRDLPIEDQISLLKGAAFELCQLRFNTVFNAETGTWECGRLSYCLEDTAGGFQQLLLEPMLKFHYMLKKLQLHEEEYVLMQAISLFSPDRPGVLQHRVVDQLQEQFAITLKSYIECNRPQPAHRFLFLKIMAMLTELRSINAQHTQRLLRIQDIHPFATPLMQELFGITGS
Chain of Thyrotropin-releasing hormone receptor (Homo sapiens) (P34981 whole entry, looked up): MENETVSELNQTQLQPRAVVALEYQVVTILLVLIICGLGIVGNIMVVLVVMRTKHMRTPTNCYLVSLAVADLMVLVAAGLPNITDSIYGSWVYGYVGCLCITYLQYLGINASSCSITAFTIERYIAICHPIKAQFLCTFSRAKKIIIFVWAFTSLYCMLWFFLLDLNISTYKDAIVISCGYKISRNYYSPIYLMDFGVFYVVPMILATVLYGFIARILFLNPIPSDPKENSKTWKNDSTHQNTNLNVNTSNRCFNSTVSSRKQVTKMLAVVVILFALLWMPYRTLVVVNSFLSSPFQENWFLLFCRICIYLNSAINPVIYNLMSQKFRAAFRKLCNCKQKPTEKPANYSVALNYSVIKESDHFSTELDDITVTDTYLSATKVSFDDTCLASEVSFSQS
Chain of Cytochrome P450 2D6 (Homo sapiens) (P10635 whole entry, looked up): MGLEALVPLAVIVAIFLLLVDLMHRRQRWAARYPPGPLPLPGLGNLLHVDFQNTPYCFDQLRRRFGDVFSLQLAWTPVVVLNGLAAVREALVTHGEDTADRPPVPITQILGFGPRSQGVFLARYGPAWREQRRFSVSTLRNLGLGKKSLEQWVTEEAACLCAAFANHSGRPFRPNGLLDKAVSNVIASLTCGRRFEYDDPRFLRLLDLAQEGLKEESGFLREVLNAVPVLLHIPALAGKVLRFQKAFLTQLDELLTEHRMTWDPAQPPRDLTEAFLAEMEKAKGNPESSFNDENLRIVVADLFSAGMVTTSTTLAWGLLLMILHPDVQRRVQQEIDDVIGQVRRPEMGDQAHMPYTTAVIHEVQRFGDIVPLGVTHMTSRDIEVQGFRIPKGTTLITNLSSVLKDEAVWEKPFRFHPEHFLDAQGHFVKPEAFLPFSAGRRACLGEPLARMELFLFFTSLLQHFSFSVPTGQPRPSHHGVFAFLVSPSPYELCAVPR
Chain of Progesterone receptor (Homo sapiens) (P06401 whole entry, looked up): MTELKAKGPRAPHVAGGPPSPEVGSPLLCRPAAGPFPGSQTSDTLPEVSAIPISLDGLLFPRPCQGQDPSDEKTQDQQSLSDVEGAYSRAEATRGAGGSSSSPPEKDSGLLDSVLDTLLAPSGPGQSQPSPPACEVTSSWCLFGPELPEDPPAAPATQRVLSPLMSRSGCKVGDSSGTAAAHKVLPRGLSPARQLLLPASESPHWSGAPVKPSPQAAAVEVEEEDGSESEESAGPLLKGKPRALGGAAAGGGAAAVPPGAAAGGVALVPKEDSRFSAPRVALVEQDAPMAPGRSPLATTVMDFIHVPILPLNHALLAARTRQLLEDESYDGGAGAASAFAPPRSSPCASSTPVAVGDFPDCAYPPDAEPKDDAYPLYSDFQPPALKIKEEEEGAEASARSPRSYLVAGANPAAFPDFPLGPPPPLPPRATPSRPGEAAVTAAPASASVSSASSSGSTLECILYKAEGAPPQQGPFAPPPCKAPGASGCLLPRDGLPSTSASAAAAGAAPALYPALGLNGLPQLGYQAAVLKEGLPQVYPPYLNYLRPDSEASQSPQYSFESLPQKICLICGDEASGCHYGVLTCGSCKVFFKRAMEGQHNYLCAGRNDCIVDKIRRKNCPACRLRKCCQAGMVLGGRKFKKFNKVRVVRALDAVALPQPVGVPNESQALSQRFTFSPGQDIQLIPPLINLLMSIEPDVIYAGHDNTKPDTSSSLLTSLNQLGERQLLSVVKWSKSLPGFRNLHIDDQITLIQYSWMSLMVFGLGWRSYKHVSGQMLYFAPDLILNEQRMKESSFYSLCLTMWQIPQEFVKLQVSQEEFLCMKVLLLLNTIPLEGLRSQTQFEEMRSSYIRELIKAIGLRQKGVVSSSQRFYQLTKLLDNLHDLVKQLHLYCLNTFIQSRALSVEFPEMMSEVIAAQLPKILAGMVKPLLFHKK

SMILES | Potency [1] | Potency [2] | Potency [3] | Potency [4] | Potency [5] | Potency [6] | Potency [7] | outcome [8] | Potency [9] | Potency [10] | Potency [11] | Potency [12] | Potency [13] | Potency [14] | Potency [15] | Potency [16] | Potency [17] | Potency [18] | Potency [19]
CCOc1ccc2ccccc2c1C(=O)N[C@@H]1C(=O)N2[C@@H]1SC(C)(C)[C@@H]2C(=O)O | inactive | inactive | inactive | inactive | inactive | inactive | inactive | inactive | inactive | inactive | inactive | inactive | inactive | inactive | inactive | inactive | – | – | –
CCCCN(CCCC)CC(O)c1cc(Cl)cc2c1-c1ccc(Cl)cc1/C2=C/c1ccc(Cl)cc1 (centres undefined) | inactive | inactive | inactive | inactive | – | – | inactive | inactive | 29.8 µM (active) | 26.6 µM (active) | – | – | 10 µM (active) | 11.2 µM (active) | 0.49 µM (active) | 17.4 µM (active) | inactive | – | –
C=CC(C)(CCC=C(C)C)OC=O (centres undefined) | inactive | inactive | inactive | inactive | – | inactive | – | – | inactive | – | inactive | inactive | – | – | inactive | 20 µM (active) | inactive | inactive | inactive
CCCCOC(=O)CC | inactive | inactive | inactive | inactive | inactive | inactive | inactive | inactive | inactive | inactive | inactive | inactive | – | – | inactive | – | – | – | inactive
CC(=O)CC(=O)Nc1ccc(S(=O)(=O)O)cc1 | inactive | inactive | inactive | inactive | – | inactive | inactive | inactive | inactive | – | inactive | – | – | – | inactive | inactive | – | inactive | inactive
Cc1ccc(N/N=c2\c(=O)cc/c(=N\Nc3ccc(S(=O)(=O)O)cc3)c2=O)c(C)c1 | inactive | inactive | inactive | inactive | inactive | inactive | inactive | inactive | 30.6 µM (active) | 27.3 µM (active) | inactive | – | – | – | – | 79.6 µM (active) | – | – | –
CCC(COC(=O)CCS)(COC(=O)CCS)COC(=O)CCS | inactive | inactive | inactive | – | inactive | inactive | inactive | inactive | inactive | inactive | inactive | 21.7 µM (active) | – | – | inactive | 5.64 µM (active) | inactive | – | inactive
CC[N+](CC)(CC)CCOC(=O)C(C1CCCC1)C1CCCC1 | inactive | inactive | inactive | inactive | inactive | inactive | inactive | inactive | inactive | inactive | inactive | inactive | – | – | 1.95 µM (active) | – | – | – | –
CC(C)OC(=O)C(O)(CC(=O)O)CC(=O)O | inactive | inactive | inactive | inactive | – | inactive | inactive | inactive | inactive | inactive | inactive | 48.6 µM (active) | – | – | inactive | 35.6 µM (active) | – | inactive | inactive
